Results on three compounds are retold here after PubChem BioAssay (NCATS).

Records with an inconclusive call do not appear. A number with no mark means an inactive call. Activity calls are given as the source filed them. Calls come from the whole dose curve; as a rule, active = well fitted cell-killing curve with a large enough effect; inconclusive = small, poorly fitted or top-dose-only effect, or effect the other way; inactive = no such curve, though single readings can be large or run the other way.
Potency is the fitted concentration of half-maximal effect.

A short description of this assay: Quantitative High-Throughput drug screen in 47 multiple myeloma cell lines against the NCATS MIPE library collection: KMS28BM_JCRB cell viability assay (AID 1919874). Note: nearly all actives have a fitted effect of over 35% in size. The following applies: CellTiter-Glo ATP, 48 h; series mostly up to 45.8 µM; viability, % of control: at the top concentration. An excerpt:
PI: Beverly A. Mock Ph.D.
Laboratory of Cancer Biology and Genetics,
Center for Cancer Research, National Cancer Institute,
National Institute of Health, Bethesda, Maryland
Drug resistance and disease progression are common in multiple myeloma (MM) patients, underscoring the need for new therapeutic combinations. […] We hypothesized that effective combinations would reduce MYC expression and enhance p16 activity. […] These preclinical data identify potentially useful drug combinations for evaluation in drug-resistant MM and reveal potential mechanisms of combined drug sensitivity.
Described herein is the primary MIPE qHTS used to cherrypick compounds. Validated compounds were then further tested for potential synergistic activiy.
[1] Peat TJ, Gaikwad SM, Dubois W, Gyabaah-Kessie N, Zhang S, Gorjifard S, Phyo Z, Andres M, Hughitt VK, Simpson RM, Miller MA, Girvin AT, Taylor A, Williams D, D'Antonio N, Zhang Y, Rajagopalan A, Flietner E, Wilson K, Zhang X, Shinn P, Klumpp-Thomas C, McKnight C, Itkin Z, Chen L, Kazandijian D, Zhang J, Michalowski AM, Simmons JK, Keats J, Thomas CJ, Mock BA. Drug combinations identified by high-throughput screening promote cell cycle transition and upregulate Smad pathways in myeloma. Cancer Lett. 2023 Aug 1;568:216284. doi: 10.1016/j.canlet.2023.216284. Epub 2023 Jun 24. PMID: 37356470; PMCID: PMC10408729.
SEQUENCE No. (e.g., 1, 2, 3, etc.); […] (e.g., Cells, Incubation, Reagent, etc.); VALUE and DESCRIPTION.
1; Cells; 5 uL; white, solid bottom 1536-well Greiner assay plate.
2; Compounds; 23 nL; Kalypsis pin tool (Wako USA) equipped with a 1536-well pin head to transfer to the assay plates.
3; Incubation; 48 hours; 37C incubation.
4; Reagent;5uL; CellTiter Glo (Promega).
5; Detector; 425V; Luminescence; Viewlux PerkinElmer. […]
1. […] Briefly, the corresponding myeloma cell lines were screened in 1,536-well plates with 500 cells, 5-uL per well for inhibition of cell viability (assessed by measuring ATP levels with CellTiterGlo). […]
5. Signal was measured as median relative luminescence units on a ViewLux (PerkinElmer) multiplate reader. […]
Background: Cellular ATP, detected with luciferase, serves as a proxy for viable cell number.
With `COC(=O)C1=CCCN(C)C1`, the “viability, % of control” value was 135%.
On to `C[C@@H]1C[C@@H]([C@H](O)CC2CC(=O)NC(=O)C2)C(=O)[C@@H](C)C1`, for which the Potency was 0.833 µM (active).
On the same count and under the same terms, then `COc1ccc(C(=O)N2CCCC2=O)cc1`, with 8.33 µM (active).
